# Compounds without any hit were thinned out: in the full panel of roughly 79,000, 15% have a hit. A number with no mark means an inactive call. Rule as the data show it: active = growth inhibition above about 70%; inactive = the rest.
# Experiment: NCI Yeast Anticancer Drug Screen. Data for the rad50 strain (AID 155);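 also: 0% = growth of vehicle-only cultures of the same strain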
# Details: S. cerevisiae rad50 strain growth inhibition; at 50.0 µM; active compounds read high
# How it was run: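 Growth of the mutant yeast was measured after compound exposure and referenced to vehicle-treated cultures.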
row,SMILES,growth inhibition [%]
1,Clc1ccc(C2N3CCCCC3[C@@H]3c4[nH]c5ccccc5c4CCN23)cc1 (stereo not given in full),-11.7
2,O=C(Nc1nccs1)c1cc(C2=CC=CC([N+](=O)[O-])C=C2)nc(=S)[nH]1 (stereo not given),-12.9
3,C=CCOC(=O)C1CCCCC1C(=O)OCC=C (stereo not given),1.45
4,C1=Nc2ccccc2/C1=C/c1ccc2c(c1)OCO2,24.3
5,CCn1c(=O)c(C(=O)O)c(Cl)c2cc3c(cc21)OCO3,10.3
6,Cn1c(=O)c2c(nc(Br)n2CC(=O)CF)n(C)c1=O,13.2
7,Cc1cc2c(=O)c3ccccc3oc2c(C(=O)O)c1C,-6.75
8,COc1cccc(C2c3cc4c(cc3OC(N3CCCCC3)C2C)OCO4)c1OC (stereo not given),33.1
9,Oc1ccc(N=Cc2ccc(C=Nc3ccc(O)cc3)cc2)cc1,-22.9
10,CC(C)=Nn1cnc2nccnc2c1=O,2.55
11,CCOc1cccc(/C=N/N=C2\C(=O)Nc3c(Cl)cc(Cl)cc32)c1O,22.2
12,CC(C)c1cc(C(C)C)c(Cc2c(C(C)C)cc(C(C)C)cc2C(C)C)c(C(C)C)c1,15
13,O=C(O)Cc1cc(CC(=O)O)cc(CC(=O)O)c1,-3.8
14,O=c1oc2ccc(Cl)cc2n1CN1CCOCC1,1.9
15,CCOC(=O)C(C(=O)OCC)C(NC(=O)Nc1cc(C(F)(F)F)ccc1OC)(C(F)(F)F)C(F)(F)F,23.1
16,N#C/C(=C\NC(=S)Nc1ccc(S(=O)(=O)Nc2nccs2)cc1)C(=O)c1ccc2ccccc2c1,7.7
17,CC1=NN(C(=O)CC(=O)Nc2cccc(Cl)c2)C(=O)C1N=Nc1ccc(C(=O)O)cc1 (stereo not given),-3.25
18,COC1CCC2(C)C3CCC4C(=CCC5C(C)(C)C(=O)CCC45C)CC3(C)CCC2C1(C)C (stereo not given),16.3
19,O=[N+]([O-])c1ccc(C2=NCC=CCO2)cc1,18
20,CC1(C)CC(=O)C2=C(C1)NC(=S)C(C#N)C2c1ccccc1 (stereo not given),10.2

row,SMILES,growth inhibition [%]
1,O=c1[nH]ncc2ccc([N+](=O)[O-])cc12,6.45
2,CC(Sc1ccc([N+](=O)[O-])cn1)C(=O)O (stereo not given),2.55
3,OC(c1ccccc1)C1CC2C=CC1C2 (stereo not given),10.4
4,CC(=O)CCC(=O)CC(=O)CCC(=O)Nc1cc(Cl)ccc1Cl,15.3
5,Cc1cc(Cl)ccc1NC(=O)C1C(=O)N(c2ccc(Cl)cc2C)C(=O)/C1=N\NC(N)=O (stereo not given),7.65
6,CCCCCCCCCCCCCCCCS(=O)(=O)N/N=C(/c1ccc(OC)c(OC)c1)N1CCCCC1,-24.9
7,Nc1cccc2c([N+](=O)[O-])cccc12,62.7
8,COC1/C=C/OC2(C)Oc3c(C)c(O)c4c(O)c(c(C5SCCS5)c(O)c4c3C2=O)NC(=O)/C(C)=C\C=C\C(C)C(O)C(C)C(O)C(C)C(O)C1C (stereo not given),5.15
9,c1ccc2c(c1)Cc1c(-c3ccncc3)n[nH]c1-2,48.8
10,CN(C)CCCOCCn1c2c(c3ccccc31)CCCC2,19.2
11,CCOCCC(=O)OCCC(C)OC (stereo not given),4.95
12,CC(C)CCCCCCCCCCCCC(=O)NCC(=O)NC1C(C)OC(Nc2ncnc3c2ncn3C)C(O)C1O (stereo not given),10
13,COc1cc(C2C3=C(COC3=O)OC(C)(C)Oc3cc4c(cc32)OCO4)cc(OC)c1OC (stereo not given),4.95
14,Nc1c(Br)cc2c(c1Br)C(=O)c1ccccc1-2,3.95
15,Oc1ccc(Cl)cc1-c1cc(-c2ccccc2)nc(=S)[nH]1,-12.7
16,CC(=O)OCC1OC(OC(C)=O)C(NC(=O)C[NH-])C(OC(C)=O)C1OC(C)=O.CC(=O)OCC1OC(OC(C)=O)C(NC(=O)C[NH-])C(OC(C)=O)C1OC(C)=O.[Cl][Pt+2][Cl] (stereo not given),-2.75
17,Cn1c(=O)c2[nH]c(CC3=CCCCC3)nc2n(C)c1=O,-13.6
18,O=C1OCCOCCOCCOCCOCCOCCOC(=O)c2cccc1n2,28.9
19,Cc1cc(C)c(C(=O)c2ccccc2C)c(C)c1,21.3
20,Cc1ccc(S(=O)(=O)OCCOc2ccc(C(C)(C)CC(C)(C)C)cc2)cc1,43.9

# Experiment: NCI Yeast Anticancer Drug Screen. Data for the mec2-1 strain (AID 157)
# Details: S. cerevisiae mec2-1 strain, at 50.0 µM, active compounds read high
# How it was run: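 mec2-1 yeast strain, carrying an alteration in DNA damage repair or cell cycle control, was exposed to compounds; growth inhibition was measured relative to vehicle-treated controls.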
row,SMILES,growth inhibition [%]
1,Clc1ccc(C2N3CCCCC3[C@@H]3c4[nH]c5ccccc5c4CCN23)cc1 (stereo not given in full),-10.8
2,O=C(Nc1nccs1)c1cc(C2=CC=CC([N+](=O)[O-])C=C2)nc(=S)[nH]1 (stereo not given),-18.5
3,C=CCOC(=O)C1CCCCC1C(=O)OCC=C (stereo not given),-1.65
4,C1=Nc2ccccc2/C1=C/c1ccc2c(c1)OCO2,11.7
5,CCn1c(=O)c(C(=O)O)c(Cl)c2cc3c(cc21)OCO3,9
6,Cn1c(=O)c2c(nc(Br)n2CC(=O)CF)n(C)c1=O,10.8
7,Cc1cc2c(=O)c3ccccc3oc2c(C(=O)O)c1C,-6.25
8,COc1cccc(C2c3cc4c(cc3OC(N3CCCCC3)C2C)OCO4)c1OC (stereo not given),30.8
9,Oc1ccc(N=Cc2ccc(C=Nc3ccc(O)cc3)cc2)cc1,-12.6
10,CC(C)=Nn1cnc2nccnc2c1=O,-6.05
11,CCOc1cccc(/C=N/N=C2\C(=O)Nc3c(Cl)cc(Cl)cc32)c1O,15.6
12,CC(C)c1cc(C(C)C)c(Cc2c(C(C)C)cc(C(C)C)cc2C(C)C)c(C(C)C)c1,14.2
13,O=C(O)Cc1cc(CC(=O)O)cc(CC(=O)O)c1,-18.8
14,O=c1oc2ccc(Cl)cc2n1CN1CCOCC1,-26.9
15,CCOC(=O)C(C(=O)OCC)C(NC(=O)Nc1cc(C(F)(F)F)ccc1OC)(C(F)(F)F)C(F)(F)F,11.6
16,N#C/C(=C\NC(=S)Nc1ccc(S(=O)(=O)Nc2nccs2)cc1)C(=O)c1ccc2ccccc2c1,1.8
17,CC1=NN(C(=O)CC(=O)Nc2cccc(Cl)c2)C(=O)C1N=Nc1ccc(C(=O)O)cc1 (stereo not given),1.35
18,COC1CCC2(C)C3CCC4C(=CCC5C(C)(C)C(=O)CCC45C)CC3(C)CCC2C1(C)C (stereo not given),-11.3
19,O=[N+]([O-])c1ccc(C2=NCC=CCO2)cc1,16.2
20,CC1(C)CC(=O)C2=C(C1)NC(=S)C(C#N)C2c1ccccc1 (stereo not given),-4

row,SMILES,growth inhibition [%]
1,O=c1[nH]ncc2ccc([N+](=O)[O-])cc12,7.9
2,CC(Sc1ccc([N+](=O)[O-])cn1)C(=O)O (stereo not given),12.9
3,OC(c1ccccc1)C1CC2C=CC1C2 (stereo not given),3.9
4,CC(=O)CCC(=O)CC(=O)CCC(=O)Nc1cc(Cl)ccc1Cl,24.2
5,Cc1cc(Cl)ccc1NC(=O)C1C(=O)N(c2ccc(Cl)cc2C)C(=O)/C1=N\NC(N)=O (stereo not given),-24.4
6,CCCCCCCCCCCCCCCCS(=O)(=O)N/N=C(/c1ccc(OC)c(OC)c1)N1CCCCC1,-28.8
7,Nc1cccc2c([N+](=O)[O-])cccc12,34.4
8,COC1/C=C/OC2(C)Oc3c(C)c(O)c4c(O)c(c(C5SCCS5)c(O)c4c3C2=O)NC(=O)/C(C)=C\C=C\C(C)C(O)C(C)C(O)C(C)C(O)C1C (stereo not given),19.1
9,c1ccc2c(c1)Cc1c(-c3ccncc3)n[nH]c1-2,33
10,CN(C)CCCOCCn1c2c(c3ccccc31)CCCC2,-1.2
11,CCOCCC(=O)OCCC(C)OC (stereo not given),11
12,CC(C)CCCCCCCCCCCCC(=O)NCC(=O)NC1C(C)OC(Nc2ncnc3c2ncn3C)C(O)C1O (stereo not given),-14.5
13,COc1cc(C2C3=C(COC3=O)OC(C)(C)Oc3cc4c(cc32)OCO4)cc(OC)c1OC (stereo not given),-11.8
14,Nc1c(Br)cc2c(c1Br)C(=O)c1ccccc1-2,8.8
15,Oc1ccc(Cl)cc1-c1cc(-c2ccccc2)nc(=S)[nH]1,-34.8
16,CC(=O)OCC1OC(OC(C)=O)C(NC(=O)C[NH-])C(OC(C)=O)C1OC(C)=O.CC(=O)OCC1OC(OC(C)=O)C(NC(=O)C[NH-])C(OC(C)=O)C1OC(C)=O.[Cl][Pt+2][Cl] (stereo not given),-19.4
17,Cn1c(=O)c2[nH]c(CC3=CCCCC3)nc2n(C)c1=O,13.1
18,O=C1OCCOCCOCCOCCOCCOCCOC(=O)c2cccc1n2,-0.7
19,Cc1cc(C)c(C(=O)c2ccccc2C)c(C)c1,-1
20,Cc1ccc(S(=O)(=O)OCCOc2ccc(C(C)(C)CC(C)(C)C)cc2)cc1,-15.6

# — PubChem BioAssay (NCI)
